Results from PubChem BioAssay (Tox21).
Where “and” joins values, the source holds several entries; their conditions need not be identical. Equal entries are not always repeated. Inconclusive results are not listed. More than one record can exist for a structure, and the calls need not agree. Calls of active or inactive are those of the source. Calls come from the whole dose curve; as a rule, active = well fitted curve in the direction sought with a large enough effect in the repeat runs; inconclusive = weak or mixed curves; inactive = no such curve, though single readings can be large; an effect the other way counts as inactive or inconclusive.

Assays:
[1] = qHTS RealTime-Glo MT Cell Viability Assay in HEK293 cells - 16 hour (AID 1224872); note: nearly all actives have a fitted effect of over 50% in size; note: potency is the fitted concentration of half-maximal effect
In short: (§1)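 HEK293 cells seeded with NanoLuc/prosubstrate reagent, rested 5 h at 37 C, then dosed and kept at 37 C up to 40 h. Nonlytic real-time luminescence from viable cells read at 0, 8, 16, 24, 32 and 40 h.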

[2] = qHTS RealTime-Glo MT Cell Viability Assay in HepG2 cells - 8 hour (AID 1224873); note: nearly all actives have a fitted effect of over 55% in size
In short: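 HepG2 cells mixed with RealTime-Glo MT reagents (NanoLuc plus cell-permeant prosubstrate) were seeded at 600 cells/well, incubated 5 h at 37 C/5% CO2, then pinned with compounds in DMSO; nonlytic luminescence tracked viability during 40 h treatment.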

[3] = qHTS RealTime-Glo MT Cell Viability Assay in HEK293 cells - 40 hour (AID 1224874); settings: RealTime-Glo luminescence; max response: stronger effect = lower value; note: nearly all actives have a fitted effect of over 50% in size; note: potency is the fitted concentration of half-maximal effect
In short: (§2)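 Luminescence readout at each listed time point; HEK293, 600 cells/well, RealTime-Glo MT reagent added with cells; compounds pinned (23 nL in DMSO) after 5 h at 37 C; continuous culture at 37 C.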

[4] = A CellTox Green Cytotoxicity Assay to monitor cytotoxicity in HEK293 cells - 24 hour (AID 1224875); note: series mostly up to about 77 µM; nearly all actives have a fitted effect of over 45% in size
In short: (§3)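 Read-out: fluorescence of a cell-impermeant cyanine dye staining DNA of dead cells, proportional to cytotoxicity. HEK293, 600 cells/well with reagent, compound (23 nL DMSO) added after 5 h; reads at 0, 8, 16, 24, 32, 40 h.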

[5] = A CellTox Green Cytotoxicity Assay to monitor cytotoxicity in HepG2 cells - 16 hour (AID 1224876); note: nearly all actives have a fitted effect of over 45% in size; note: potency is the fitted concentration of half-maximal effect
In short: (§4)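 HepG2, 600 cells/well premixed w/ CellTox Green; 5 h settle, 37 C/5% CO2; pintool cpd add (DMSO); 37 C, 40 h; fluorescence read at 0, 8, 16, 24, 32, 40 h.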

[6] = qHTS RealTime-Glo MT Cell Viability Assay in HepG2 cells - 32 hour (AID 1224877); note: nearly all actives have a fitted effect of over 55% in size
In short: (§5)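 HepG2 cells (600/well) were dispensed with RealTime-Glo reagents, incubated 5 h at 37 °C, then treated with compounds in DMSO for up to 40 h. Nonlytic NanoLuc luminescence reflecting viable cells was read at each stated time point.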

[7] = A CellTox Green Cytotoxicity Assay to monitor cytotoxicity in HepG2 cells - 24 hour (AID 1224878); note: nearly all actives have a fitted effect of over 45% in size; note: potency is the fitted concentration of half-maximal effect
In short: as §4

[8] = A CellTox Green Cytotoxicity Assay to monitor cytotoxicity in HepG2 cells - 40 hour (AID 1224879); note: nearly all actives have a fitted effect of over 40% in size
In short: as §4

[9] = qHTS RealTime-Glo MT Cell Viability Assay in HEK293 cells - 0 hour (AID 1224880); note: top concentration of the series differs between compounds; nearly all actives have a fitted effect of over 45% in size
In short: as §2

[10] = A CellTox Green Cytotoxicity Assay to monitor cytotoxicity in HEK293 cells - 32 hour (AID 1224881); note: nearly all actives have a fitted effect of over 40% in size; note: potency is the fitted concentration of half-maximal effect
In short: as §3

[11] = A CellTox Green Cytotoxicity Assay to monitor cytotoxicity in HepG2 cells - 0 hour (AID 1224882); note: nearly all actives have a fitted effect of over 35% in size; note: potency is the fitted concentration of half-maximal effect
In short: as §4

[12] = A CellTox Green Cytotoxicity Assay to monitor cytotoxicity in HepG2 cells - 32 hour (AID 1224883); note: nearly all actives have a fitted effect of over 50% in size; note: potency is the fitted concentration of half-maximal effect
In short: as §4

[13] = A CellTox Green Cytotoxicity Assay to monitor cytotoxicity in HEK293 cells - 8 hour (AID 1224884); note: nearly all actives have a fitted effect of over 35% in size; note: potency is the fitted concentration of half-maximal effect
In short: as §3

[14] = qHTS RealTime-Glo MT Cell Viability Assay in HepG2 cells - 16 hour (AID 1224885); note: nearly all actives have a fitted effect of over 50% in size
In short: as §5

[15] = qHTS RealTime-Glo MT Cell Viability Assay in HEK293 cells - 24 hour (AID 1224886); note: nearly all actives have a fitted effect of over 50% in size; note: potency is the fitted concentration of half-maximal effect
In short: as §1

[16] = qHTS RealTime-Glo MT Cell Viability Assay in HEK293 cells - 8 hour (AID 1224887)
In short: as §2

[17] = A CellTox Green Cytotoxicity Assay to monitor cytotoxicity in HEK293 cells - 16 hour (AID 1224888); note: nearly all actives have a fitted effect of over 35% in size
In short: as §3

[18] = A CellTox Green Cytotoxicity Assay to monitor cytotoxicity in HepG2 cells - 8 hour (AID 1224890); note: nearly all actives have a fitted effect of over 45% in size; note: potency is the fitted concentration of half-maximal effect
In short: as §4

[19] = qHTS assay to identify small molecule antagonists of the estrogen receptor alpha (ER-alpha) signaling pathway using the BG1 cell line in the presence of 0.1 nM 17-beta-estradiol - cell viability counter screen (AID 1259241); note: nearly all actives have a fitted effect of over 40% in size; note: potency is the fitted concentration of half-maximal effect
In short: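 CellTiter-Fluor read (30 min, 37C) on ER-alpha/ERE-luc VM7Luc4E2 cells; 22 hr compound treatment; agonist 0.1 nM E2 final; same-well multiplex.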

[20] = qHTS RealTime-Glo MT Cell Viability Assay in HepG2 cells - 0 hour (AID 1224889); note: nearly all actives have a fitted effect of over 50% in size
In short: as §5
% is set by controls: 0 for no effect and ±100 for the full control effect.

CC(C)Cc1ccccc1
inactive: Potency [1] | Potency [2] | max response [3] 14.2% and -0.413% | Potency [4] | Potency [5] | Potency [6] | Potency [7] | Potency [8] | Potency [9] | Potency [10] | Potency [11] | Potency [12] | Potency [13] | Potency [14] | Potency [15] | Potency [16] | Potency [17] | Potency [18] | Potency [19]

O=S(=O)(O)CCS
inactive: Potency [1] | Potency [2] | max response [3] 0.917% and -2.58% | Potency [4] | Potency [5] | Potency [6] | Potency [7] | Potency [8] | Potency [9] | Potency [10] | Potency [11] | Potency [12] | Potency [13] | Potency [14] | Potency [15] | Potency [16] | Potency [17] | Potency [20] | Potency [18] | Potency [19]

CCCCC(CC)COC(=O)CCCCCCCC(=O)OCC(CC)CCCC (configuration not stated)
inactive: Potency [2] | max response [3] 4.32% | Potency [6] | Potency [9] | Potency [14] | Potency [16]
active: Potency [3] 4.9 µM | Potency [5] 49 µM | Potency [7] 49 µM | Potency [12] 49 µM
54.9 µM (active) and inactive: Potency [10] | Potency [11] | Potency [13] | Potency [18]
24.5 µM (active) and inactive: Potency [1] | Potency [15]

C=C(C#N)C(=O)OCC
inactive: Potency [1] | Potency [2] | max response [3] -3.09% and 0.0188% | Potency [4] | Potency [5] | Potency [6] | Potency [7] | Potency [8] | Potency [9] | Potency [10] | Potency [11] | Potency [12] | Potency [13] | Potency [14] | Potency [15] | Potency [16] | Potency [17] | Potency [20] | Potency [18] | Potency [19]

CN(CCOc1ccc(CC2SC(=O)NC2=O)cc1)c1ccccn1 (configuration not stated)
inactive: Potency [1] | Potency [2] | max response [3] -1.82% | Potency [4] | Potency [5] | Potency [6] | Potency [7] | Potency [8] | Potency [9] | Potency [10] | Potency [11] | Potency [12] | Potency [13] | Potency [14] | Potency [15] | Potency [16] | Potency [17] | Potency [20] | Potency [18] | Potency [19]

NS(=O)(=O)c1cc2c(cc1Cl)NC=NS2(=O)=O
inactive: Potency [1] | Potency [2] | max response [3] 7.37% and 0.52% | Potency [4] | Potency [5] | Potency [6] | Potency [7] | Potency [9] | Potency [10] | Potency [11] | Potency [12] | Potency [13] | Potency [14] | Potency [15] | Potency [16] | Potency [17] | Potency [20] | Potency [18] | Potency [19]

O=[N+]([O-])c1cc(N(CCO)CCO)ccc1NCCO
inactive: Potency [1] | Potency [2] | max response [3] 0.623% and 8.81% | Potency [4] | Potency [5] | Potency [6] | Potency [7] | Potency [8] | Potency [9] | Potency [10] | Potency [11] | Potency [12] | Potency [13] | Potency [14] | Potency [15] | Potency [16] | Potency [17] | Potency [20] | Potency [18]
active: Potency [19] 34.4 µM

CC1COc2ccccc2N1C(=O)C(Cl)Cl (configuration not stated)
inactive: Potency [1] | Potency [2] | max response [3] -21% | Potency [4] | Potency [5] | Potency [6] | Potency [7] | Potency [8] | Potency [9] | Potency [10] | Potency [11] | Potency [12] | Potency [13] | Potency [14] | Potency [15] | Potency [16] | Potency [17] | Potency [20] | Potency [18] | Potency [19]

O=[N+]([O-])C(CO)(CO)CO
inactive: Potency [1] | Potency [2] | max response [3] 10.8% | Potency [4] | Potency [5] | Potency [6] | Potency [7] | Potency [8] | Potency [9] | Potency [10] | Potency [11] | Potency [12] | Potency [13] | Potency [14] | Potency [15] | Potency [16] | Potency [17] | Potency [18] | Potency [19]

O=C1CCCCC1
inactive: Potency [1] | Potency [2] | max response [3] 4.63% and 22.1% | Potency [4] | Potency [5] | Potency [6] | Potency [7] | Potency [9] | Potency [10] | Potency [11] | Potency [12] | Potency [13] | Potency [14] | Potency [15] | Potency [16] | Potency [17] | Potency [20] | Potency [18] | Potency [19]

CCCCC(CC)COC(C)=O (configuration not stated)
inactive: Potency [1] | Potency [2] | max response [3] 1.23% and 1.38% | Potency [4] | Potency [5] | Potency [6] | Potency [7] | Potency [8] | Potency [9] | Potency [10] | Potency [11] | Potency [12] | Potency [13] | Potency [14] | Potency [15] | Potency [16] | Potency [17] | Potency [20] | Potency [18] | Potency [19]

C/C=C(C)/C=C/C=C(C)C
inactive: Potency [1] | Potency [2] | max response [3] -28.6% and 16.8% | Potency [4] | Potency [5] | Potency [6] | Potency [7] | Potency [8] | Potency [9] | Potency [10] | Potency [11] | Potency [12] | Potency [13] | Potency [14] | Potency [15] | Potency [16] | Potency [17] | Potency [20] | Potency [18] | Potency [19]

C=C(C)C(=O)OCCC[Si](OC)(OC)OC
inactive: Potency [1] | Potency [2] | max response [3] 1.98% and 0.0703% | Potency [4] | Potency [5] | Potency [6] | Potency [7] | Potency [8] | Potency [9] | Potency [10] | Potency [11] | Potency [12] | Potency [13] | Potency [14] | Potency [15] | Potency [16] | Potency [17] | Potency [20] | Potency [18] | Potency [19]
